High-throughput results: PubChem, National Center for Advancing Translational Sciences (NCATS)
Rows were chosen to be rich in hits. Some 18% of all compounds tested hit in one or more screens of this group.
IL-1B inflam inh – inflammasome signaling inhibition, IL-1 beta readout; THP-1 LPS/ATP IL-1B secretion, AlphaLISA, 16 h; hits give low values; activity change, % at 57.5 µM; hit rate 4.7% among 360,000; in the data active = activity change below about -50%; inconclusive = mostly about -30% to -49%
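THP-1 cells pretreated 1 hr with compounds (up to 57.5 uM final), then stimulated with LPS (250 ng/mL final) plus ATP (1.25 mM final); secreted IL-1B measured by AlphaLISA after 16 hr, decreased signal indicating inhibition.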
CtBP-E1A blk – blocks the CtBP interaction with E1A. AlphaScreen GST-E1A/His-CtBP binding, 1536-well; hits give low values. activity change, % (test concentration not listed). hit rate 0.49% among 340,000. AID 651724; in the data active = activity change below about -65%; inconclusive = mostly about -30% to -63%
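Protein mix (5X: 125 nM each GST-E1A, His-CtBP) was incubated with pinned compound 2 h at 37 deg C in dark, in 50 mM Tris pH 8.0 buffer with 300 mM NaCl. Glutathione donor and nickel acceptor beads followed; AlphaScreen signal read after 1 h.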
DT40 TDP1 CPT – DT40-hTDP1 cell growth loss with CPT. hit rate 12% among 420,000. chicken DT40 Tdp1-/-;hTDP1 cells + 20 nM CPT, ATP luminescence, 48 h. Potency, µM (doses to about 46.2 µM), for inactives: top-dose activity change, negative = growth inhibition, usual class: inhibitors. AID 686979; note: potency is the fitted concentration of half-maximal effect; nearly all actives have a fitted effect of over 55% in size
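Cell growth measured by CellTiter-Glo luminescence after a minimum 48 h, 37 C compound exposure with 20 nM CPT in Tdp1-knockout DT40 cells stably expressing hTDP1, seeded 400/well; qHTS titration format.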
TDP1 block – inhibitors of human tyrosyl-DNA phosphodiesterase TDP1. hit rate 0.28% among 350,000. recombinant TDP1, AlphaScreen DNA substrate cleavage. AID 485290. Potency, µM (highest dose often 130 µM), for inactives: at the top dose activity change, negative = inhibition, hits mostly inhibitors. Q9NUW8; note: potency is the fitted concentration of half-maximal effect; nearly all actives have a fitted effect of over 40% in size
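Enzyme-compound mixtures sat 15 min at room temperature, followed by a 5 min reaction with 15 nM final substrate and 10 min with AlphaScreen beads. Recombinant human Tdp1 was used at 1 nM final.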
Six1-Eya2 inh – Six1/Eya2 interaction inhibition | AlphaScreen GST-Six1/His-Eya2 binding, biochemical; hits give low values | AID 651725 | Q15475+O00167 | hit rate 0.56% among 360,000 | activity change, % (concentration not given with the values); in the data active = activity change below about -65%; inconclusive = mostly about -30% to -63%
Target sequence (O00167 whole entry, looked up): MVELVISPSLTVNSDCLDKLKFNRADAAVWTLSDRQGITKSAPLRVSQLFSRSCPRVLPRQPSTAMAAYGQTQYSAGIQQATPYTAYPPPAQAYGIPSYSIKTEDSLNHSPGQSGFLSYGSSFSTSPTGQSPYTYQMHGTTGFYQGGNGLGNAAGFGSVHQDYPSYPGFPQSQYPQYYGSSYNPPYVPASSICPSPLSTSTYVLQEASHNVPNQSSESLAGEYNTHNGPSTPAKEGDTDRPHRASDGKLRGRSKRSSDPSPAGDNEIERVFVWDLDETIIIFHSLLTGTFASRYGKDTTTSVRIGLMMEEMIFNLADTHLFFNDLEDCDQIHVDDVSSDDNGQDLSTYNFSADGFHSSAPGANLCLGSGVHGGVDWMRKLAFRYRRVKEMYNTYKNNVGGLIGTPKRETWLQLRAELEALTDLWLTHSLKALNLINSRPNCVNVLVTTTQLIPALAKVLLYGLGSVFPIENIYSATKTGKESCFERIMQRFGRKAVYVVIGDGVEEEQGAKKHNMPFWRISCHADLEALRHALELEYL
Target sequence (Q15475 whole entry, looked up): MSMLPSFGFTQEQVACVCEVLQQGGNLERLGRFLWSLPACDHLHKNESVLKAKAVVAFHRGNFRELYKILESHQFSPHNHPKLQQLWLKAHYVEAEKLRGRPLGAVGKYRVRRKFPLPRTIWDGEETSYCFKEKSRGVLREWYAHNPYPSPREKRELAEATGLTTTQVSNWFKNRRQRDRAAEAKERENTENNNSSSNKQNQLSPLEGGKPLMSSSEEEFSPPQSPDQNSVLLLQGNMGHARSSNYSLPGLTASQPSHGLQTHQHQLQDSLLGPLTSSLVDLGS
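AlphaScreen luminescence read after one hour at 37 °C in darkness. Pin-transferred compounds met GST-Six1 and His-Eya2 protein (5X stock 250 nM/500 nM) plus glutathione donor and Ni-chelate acceptor beads (5X, 50 ug/mL).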
TDP1 cell noCPT – qHTS for Inhibitors of human tyrosyl-DNA phosphodiesterase 1 (TDP1): qHTS in cells in absence of CPT. DT40 Tdp1-/- hTDP1 cells, no CPT, ATP luminescence, 48 h. Potency, µM (doses to about 46.2 µM), for the others: at the highest dose activity change, negative = growth inhibition, most hits filed as inhibitors. hit rate 15% among 420,000; note: potency is the fitted concentration of half-maximal effect; nearly all actives have a fitted effect of over 55% in size
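Growth kinetics read by CellTiter-Glo luminescence after ≥48 hr at 37 °C. Cells: DT40 Tdp1-/- stably carrying human TDP1, 400 per well, compound exposure in the absence of CPT (DMSO vehicle).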
Starred values were filed as active, the others as inactive; [ ] = remark or other dose. Unless noted, calls come from the whole dose curve; as a rule, active = well fitted curve in the direction sought with a large enough effect; inconclusive = small, poorly fitted or top-dose-only effect, or another doubt; inactive = no such curve, though single readings can be large; an effect the other way counts as inactive or inconclusive. % is set by controls: 0 for no effect and ±100 for the full control effect.

How did Cn1nnnc1Sc1ncnc2scc(-c3ccc(Br)cc3)c12 do in these assays?
TDP1 block: 3.6%

What do the screens show for `COc1ccc(N(C)S(=O)(=O)c2cccc(C(=O)NCc3ccc(C)cc3)c2)cc1`?
IL-1B inflam inh: -59.2*; CtBP-E1A blk: 7.4; DT40 TDP1 CPT: inconclusive; TDP1 block: -3.1%; Six1-Eya2 inh: 1.0; TDP1 cell noCPT: inconclusive

How did O=C(Nc1ccc(S(=O)(=O)N2CCCC2)cc1)c1ccc(Cl)nc1 do in these assays?
IL-1B inflam inh: 1.2; CtBP-E1A blk: -6.8; DT40 TDP1 CPT: inconclusive; Six1-Eya2 inh: -14.5; TDP1 cell noCPT: inconclusive

How did Cc1nc2c(OCc3ccc(C#N)cc3)cccn2c1N(C)C(=O)CCC1CCCC1 do in these assays?
IL-1B inflam inh: -55.3*; CtBP-E1A blk: -29.8; DT40 TDP1 CPT: inconclusive; Six1-Eya2 inh: 9.5; TDP1 cell noCPT: inconclusive

What do the screens show for `OC[C@@H]1CN(Cc2ccc3c(c2)OCO3)C[C@H](n2cnc3c(NC4CCCC4)ncnc32)O1`?
IL-1B inflam inh: -71.9*; CtBP-E1A blk: 1.9; DT40 TDP1 CPT: inconclusive; Six1-Eya2 inh: -1.0; TDP1 cell noCPT: inconclusive

Results for Cc1ccc(S(=O)(=O)N2CCOCC2)cc1C(=O)OCC(=O)NCCc1ccc(F)cc1 ?
IL-1B inflam inh: -5.8; CtBP-E1A blk: -12.5; DT40 TDP1 CPT: -21.8%; TDP1 block: -6.8%; Six1-Eya2 inh: 1.8; TDP1 cell noCPT: -27.5%

Results for CCN(CC)CC(O)c1ccc2ccc3ccc(O)cc3c2c1 (stereo not drawn) ?
IL-1B inflam inh: -60.9*; CtBP-E1A blk: -0.2; DT40 TDP1 CPT: inconclusive; Six1-Eya2 inh: 1.8; TDP1 cell noCPT: inconclusive

What do the screens show for `O=[N+]([O-])c1ccc(-c2nnc3cccc(Cl)n23)cc1`?
IL-1B inflam inh: -5.7; CtBP-E1A blk: -16.4; DT40 TDP1 CPT: -2.4%; Six1-Eya2 inh: 1.1; TDP1 cell noCPT: inconclusive

What do the screens show for `O=[N+]([O-])c1ccc(COP(=O)(O)OCc2ccc([N+](=O)[O-])cc2)cc1`?
IL-1B inflam inh: 11.5; CtBP-E1A blk: 2.2; DT40 TDP1 CPT: -0.5%; Six1-Eya2 inh: 6.0; TDP1 cell noCPT: -14.5%

Results for CSc1ccc(CCNC(=O)CCc2c(C)nc3c(c(C)nn3-c3ccc(C)c(C)c3)c2C)cc1 ?
DT40 TDP1 CPT: -3.6%; TDP1 block: -1.2%; TDP1 cell noCPT: 1.9%

What do the screens show for `Cc1ccc2[nH]c(=O)c(CN(Cc3cccnc3)C(=S)NCCCN(C)C)cc2c1`?
IL-1B inflam inh: -13.1; CtBP-E1A blk: 11.6; DT40 TDP1 CPT: 12.4%; TDP1 block: 6.0%; Six1-Eya2 inh: 1.6; TDP1 cell noCPT: -2.1%

Results for CCCN(CCC)C(=O)Cn1c(=O)n(-c2ccc(C)cc2)c(=O)c2ccc(C(=O)NCc3ccccc3Cl)cc21 ?
DT40 TDP1 CPT: inconclusive; TDP1 block: 0.0%; TDP1 cell noCPT: inconclusive

Results for CCOC(=O)c1oc2ccccc2c1CN1CCN(c2ccccc2)CC1 ?
IL-1B inflam inh: -5.6; CtBP-E1A blk: -21.7; DT40 TDP1 CPT: inconclusive; TDP1 block: 1.0%; Six1-Eya2 inh: inconclusive; TDP1 cell noCPT: 18.4µM*

How did CCc1ccc(OCCCSc2nc(-c3ccc(C(C)(C)C)cc3)nc3cc(=O)[nH]n23)cc1 do in these assays?
DT40 TDP1 CPT: inconclusive; TDP1 block: 7.9%; TDP1 cell noCPT: 23.1µM*

What do the screens show for `Cc1cc(C)c(C)c(S(=O)(=O)Nc2ccccc2C(=O)NCCCn2ccnc2)c1C`?
IL-1B inflam inh: -12.3; CtBP-E1A blk: -15.0; DT40 TDP1 CPT: 4.61µM*; TDP1 block: 9.4%; Six1-Eya2 inh: -1.7; TDP1 cell noCPT: 5.8µM*

Results for COc1ccccc1N1CCN(C(=O)c2c(-c3ccccc3)noc2C)CC1 ?
IL-1B inflam inh: 39.6; CtBP-E1A blk: 3.2; DT40 TDP1 CPT: 10.3µM*; TDP1 block: 5.2%; Six1-Eya2 inh: 5.7; TDP1 cell noCPT: 7.31µM*

Results for COc1ccc(CN2COc3ccc4c(-c5ccccc5)cc(=O)oc4c3C2)cc1 ?
DT40 TDP1 CPT: inconclusive; TDP1 block: 6.1%; TDP1 cell noCPT: 16.4µM*

What do the screens show for `NC(=O)c1cccc(-c2ccnc3c2CC(C(=O)Nc2ccccc2)O3)c1` (stereo not drawn)?
IL-1B inflam inh: -16.6; CtBP-E1A blk: 0.5; DT40 TDP1 CPT: -14.6%; Six1-Eya2 inh: -1.9; TDP1 cell noCPT: -9.8%

How did CSc1ccccc1OCc1cc(C(=O)NCCC2CCCCO2)no1 (stereo not drawn) do in these assays?
IL-1B inflam inh: -7.9; CtBP-E1A blk: -1.6; DT40 TDP1 CPT: inconclusive; TDP1 block: 3.1%; Six1-Eya2 inh: 3.1; TDP1 cell noCPT: inconclusive

Results for CC(C)(C(=O)N1CCC1(C)C(=O)Nc1ccccc1Br)c1ccccc1 (stereo not drawn) ?
IL-1B inflam inh: 0.0; CtBP-E1A blk: 0.3; DT40 TDP1 CPT: inconclusive; Six1-Eya2 inh: 2.1; TDP1 cell noCPT: inconclusive

How did CC1=CN2C(=NC(=O)CC2(C)C(=O)N(CC(=O)NC2CCCC2)c2cc(C)cc(C)c2)C=C1 (stereo not drawn) do in these assays?
IL-1B inflam inh: 0.8; DT40 TDP1 CPT: -13.8%; TDP1 block: -1.2%; Six1-Eya2 inh: 2.0; TDP1 cell noCPT: 0.4%

Results for COc1cnc(-c2ccccn2)nc1Sc1ccc(Cl)cc1 ?
IL-1B inflam inh: 32.8; CtBP-E1A blk: -10.4; DT40 TDP1 CPT: 1.3µM*; TDP1 block: -2.0%; Six1-Eya2 inh: -7.0; TDP1 cell noCPT: 1.46µM*

What do the screens show for `Cc1ccccc1CCNC(=O)c1ccc(Cn2c(=O)c3cccn3c3cccnc32)cc1`?
DT40 TDP1 CPT: inconclusive; TDP1 block: 0.0%; TDP1 cell noCPT: 18.4µM*

Results for CCOC(=O)N1CCC(N(CCOC)C(=O)Nc2ccc(Cl)cc2)CC1 ?
IL-1B inflam inh: 0.0; CtBP-E1A blk: -3.8; DT40 TDP1 CPT: inconclusive; TDP1 block: 1.1%; Six1-Eya2 inh: 6.9; TDP1 cell noCPT: 14.6µM*
